Activity calls are given as the source filed them. Unless noted, how the calls were made is not given here.
Legend:
[1] = compound effects on lung adenocarcinoma cell viability – A549, calcein-AM fluorescence, 48 h, basal, profiling panel (AID 1162); details: higher = more signal; further: test concentration not given here
[2] = compound effects on differentiated 3T3-L1 adipocyte viability – cell-based, 3T3-L1 adipocytes, calcein-AM fluorescence, 48 h, basal, profiling panel (AID 1163); details: 3T3-L1 adipocytes viability, higher = more signal; further: test concentration not given here
[3] = compound effects on hepatocellular carcinoma cell viability – HepG2, calcein-AM fluorescence, 48 h, basal, profiling panel (AID 1164); details: higher = more signal; further: test concentration not given here
[4] = compound effects on multiple myeloma cell viability – MM1S, calcein-AM fluorescence, 48 h, basal, profiling panel (AID 1165); details: higher = more signal;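 further: viability of MM1S multiple myeloma cells under basal unstimulated conditions; test concentration not given here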
[5] = calcein-AM signal in unstimulated myeloma cells – cell-based, calcein-AM fluorescence, 48 h, PK04 Diversity Set, profiling panel (AID 1166); details: RPMI8226 myeloma viability, higher = more signal;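 further: cells grown under basal conditions without added stimulus; test concentration not given here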
[6] = JC-1 mitochondrial signal, unstimulated HepG2 cells – cell-based, JC-1 fluorescence, 24 h, 100 nL compound, profiling panel (AID 1167); details: HepG2 mitochondrial potential, higher = more signal; further: test concentration not given here
[7] = JC-1 mitochondrial signal, unstimulated adipocytes – cell-based, JC-1 fluorescence, 3T3-L1 adipocytes, 24 h, 100 nL compound, profiling panel (AID 1168); details: JC-1 mitochondrial fluorescence, higher = more signal, called active from +8 up or from −8 down; further: test concentration not given here
[8] = JC-1 mitochondrial signal, unstimulated myeloma cells – cell-based, JC-1 fluorescence, RPMI8226, 24 h, 100 nL compound, profiling panel (AID 1169); details: JC-1 mitochondrial potential fluorescence, higher = more signal; further: test concentration not given here
[9] = JC-1 mitochondrial signal, unstimulated MM1S myeloma – cell-based, JC-1 fluorescence, 24 h, 100 nL compound, profiling panel (AID 1170); details: MM1S mitochondrial potential, higher = more signal; further: test concentration not given here
[10] = resazurin metabolic signal in A549 cells – cell-based, resazurin fluorescence, 24 h, PK04 Diversity Set, profiling panel (AID 1171); details: A549 viability, higher = more signal, called active from +8 up or from −8 down; further: test concentration not given here
[11] = resazurin metabolic signal in HepG2 cells – cell-based, resazurin fluorescence, 24 h, PK04 Diversity Set, profiling panel (AID 1172); details: HepG2 viability, higher = more signal; further: test concentration not given here
[12] = budding yeast growth changes without added modifier – OD600, strain BY4716, 24 h, basal condition, primary screen (AID 1173); details: S. cerevisiae BY4716 growth, OD600, 24 h; higher = more signal, called active from +8 up or from −8 down
[13] = viability profiling in MM1S myeloma cells – cell-based, resazurin fluorescence, basal, 24 h, PK04 Diversity Set, profiling panel (AID 1174); details: higher = more signal, called active from +8 up or from −8 down; further: test concentration not given here
[14] = molecular target: Dihydroorotate dehydrogenase (quinone), mitochondrial (Plasmodium falciparum (isolate 3D7)) (UniProt Q08210); assay: inhibition of P. falciparum DHODH – biochemical, C-terminal His tag, absorbance 600 nm, primary screen (AID 1175); details: PfDHODH enzyme, DCIP absorbance 600 nm; higher = more signal, called active from +8 up or from −8 down;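 further: recombinant parasite enzyme with a five histidine tag at its C terminus; test concentration not given here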
[15] = inhibition of PAO1 biofilm formation – strain PAO1, LB-PBS medium, absorbance 600 nm, primary screen (AID 1176); further: test concentration not given here; details: P. aeruginosa PAO1 growth/biofilm, A600, 12 h; higher = more signal
[16] = growth modulation of vineyard yeast isolate – strain RM11-1a, OD600, basal, 24 h, primary screen (AID 1177);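 further: cultures grown under basal conditions with no added stressor; test concentration not given here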; details: S. cerevisiae RM11-1a growth, OD600, 24 h; higher = more signal, called active from +8 up or from −8 down
[17] = growth of efflux-deficient E. coli DRC39 – strain DRC39, OD650, 24 h, E. coli filamentation inducers, primary screen (AID 1178);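 further: growth measured as culture turbidity by optical density at 650 nm; test concentration not given here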; details: E. coli DRC39 acrAB, higher = more signal, called active from +8 up or from −8 down
[18] = growth of efflux-deficient E. coli DRC39 – strain DRC39, OD650, 48 h, E. coli filamentation inducers, primary screen (AID 1179);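 further: screen aims at cell division blockers that make cells filament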; details: E. coli DRC39 delta-acrAB growth, higher = more signal, called active from +8 up or from −8 down
[19] = viability profiling in RPMI8226 myeloma cells – cell-based, resazurin fluorescence, basal, 24 h, PK04 Diversity Set, profiling panel (AID 1180); details: higher = more signal;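 further: RPMI8826 multiple myeloma cell line at 5000 cells per well; test concentration not given here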
[20] = molecular target: E3 ubiquitin-protein ligase XIAP (Homo sapiens) (UniProt P98170); assay: small molecules binding XIAP protein – biophysical, small-molecule microarray, fluorescence 635 nm, primary screen (AID 1181); details: higher = more signal;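 further: score merges 667 nm emission and signal to noise over triplicate slides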
E3 ubiquitin-protein ligase XIAP (Homo sapiens), sequence (P98170 whole entry, looked up): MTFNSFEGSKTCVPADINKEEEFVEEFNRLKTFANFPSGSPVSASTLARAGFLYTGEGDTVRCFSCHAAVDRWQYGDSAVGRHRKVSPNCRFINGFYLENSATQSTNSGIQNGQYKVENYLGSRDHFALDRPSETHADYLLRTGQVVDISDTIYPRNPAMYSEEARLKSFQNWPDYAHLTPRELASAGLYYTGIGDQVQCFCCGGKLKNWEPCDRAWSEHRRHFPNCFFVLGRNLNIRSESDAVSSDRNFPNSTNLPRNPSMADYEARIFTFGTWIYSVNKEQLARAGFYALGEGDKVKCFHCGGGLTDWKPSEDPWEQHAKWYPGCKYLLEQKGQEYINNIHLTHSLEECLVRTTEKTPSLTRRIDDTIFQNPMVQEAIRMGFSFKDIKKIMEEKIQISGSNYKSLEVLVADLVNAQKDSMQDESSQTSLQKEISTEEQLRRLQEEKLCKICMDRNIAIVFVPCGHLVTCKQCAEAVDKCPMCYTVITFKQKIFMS

Dihydroorotate dehydrogenase (quinone), mitochondrial (Plasmodium falciparum (isolate 3D7)), sequence (Q08210 whole entry, looked up): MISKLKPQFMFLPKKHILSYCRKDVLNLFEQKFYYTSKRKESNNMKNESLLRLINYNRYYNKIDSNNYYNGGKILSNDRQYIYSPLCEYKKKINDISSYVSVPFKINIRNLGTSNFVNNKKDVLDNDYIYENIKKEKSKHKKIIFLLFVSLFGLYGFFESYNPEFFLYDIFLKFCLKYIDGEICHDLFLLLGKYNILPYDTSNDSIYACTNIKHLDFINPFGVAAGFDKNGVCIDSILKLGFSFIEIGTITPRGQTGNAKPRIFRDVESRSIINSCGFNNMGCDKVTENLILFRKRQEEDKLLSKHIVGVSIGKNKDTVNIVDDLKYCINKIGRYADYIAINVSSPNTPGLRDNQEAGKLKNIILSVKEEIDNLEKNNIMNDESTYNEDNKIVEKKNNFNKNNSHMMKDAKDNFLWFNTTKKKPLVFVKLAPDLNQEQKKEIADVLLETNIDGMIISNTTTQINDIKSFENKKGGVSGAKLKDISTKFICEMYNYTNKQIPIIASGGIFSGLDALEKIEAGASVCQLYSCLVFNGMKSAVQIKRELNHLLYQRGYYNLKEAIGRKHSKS

SMILES | z-score [1] | z-score [2] | z-score [3] | z-score [4] | z-score [5] | z-score [6] | z-score [7] | z-score [8] | z-score [9] | z-score [10] | z-score [11] | z-score [12] | z-score [13] | composite z-score [14] | z-score [15] | z-score [16] | z-score [17] | z-score [18] | z-score [19] | composite z-score [20]
CO[C@H]1COC(=O)[C@H](C)COC(=O)[C@@H](OCc2ccccc2)C=C[C@@H]1C | 0.644 | 0.0582 | 0.392 | 0.493 | -0.584 | 0.919 | 0.308 (inactive) | -0.177 | 1.26 | -0.0266 (inactive) | 0.176 | -2.14 (inactive) | -0.114 (inactive) | 0.175 (inactive) | -0.355 (inactive) | -0.077 (inactive) | 1.02 (inactive) | 0.636 (inactive) | -0.476 | -0.138
CC(C)=CCCC(C)=CCON=C1C[C@@H](O)[C@@H](O)[C@@H]2[C@@H]3C(=O)N([C@@H](C)c4ccccc4)C(=O)[C@@H]3CC[C@@H]12 | -0.412 | 0.934 | -0.341 | 0.176 | -0.249 | -0.781 | -0.598 (inactive) | 0.0813 | 0.114 | -0.21 (inactive) | -0.243 | 0.408 (inactive) | -0.32 (inactive) | -0.0515 (inactive) | 0.283 (inactive) | -0.471 (inactive) | -0.464 (inactive) | -0.131 (inactive) | -0.249 | -0.0476
CCOC(=O)CCN1C(=O)[C@H]2[C@H]3[C@H](O)[C@H](O)CC(=NOCC=C(C)CCC=C(C)C)[C@H]3CC[C@H]2C1=O | 0.844 | -1.23 | 0.536 | 0.345 | 0.15 | 0.572 | 0.408 (inactive) | 0.523 | -1.44 | -1.1 (inactive) | -0.51 | 0.398 (inactive) | -0.524 (inactive) | -0.0222 (inactive) | 0.128 (inactive) | 0.0725 (inactive) | 0.614 (inactive) | 0.846 (inactive) | -0.764 | 0.0223
CCOC(=O)CCN1C(=O)[C@H]2[C@H]3[C@H](O)[C@H](O)CC(=NNC(=O)OCC)[C@H]3CC[C@H]2C1=O | -1.19 | 0.895 | -0.418 | -2.14 | -3.78 | -0.357 | -1.19 (inactive) | -0.541 | 0.0724 | -0.698 (inactive) | -0.207 | -1.01 (inactive) | 0.137 (inactive) | 0.519 (inactive) | 0.614 (inactive) | 0.235 (inactive) | -0.216 (inactive) | -0.318 (inactive) | -0.0651 | 0.106
CC(CCC(=O)OC[C@H]1O[C@H](C#Cc2ccccc2)C=C[C@@H]1Oc1ccc(C)cc1)=NOC(C)CN1CCCCc2nc(C)c(C)cc21 (stereo not given in full) | 0.393 | -0.239 | 0.0574 | -2.15 | -1.73 | 1.34 | -2.02 (inactive) | -0.325 | -0.737 | 0.599 (inactive) | 0.172 | 0.546 (inactive) | -0.0229 (inactive) | -0.669 (inactive) | 0.311 (inactive) | 0.46 (inactive) | 0.125 (inactive) | -0.116 (inactive) | 0.304 | -0.102
CCOC(=O)[C@H](CC(C)C)NC(=O)CCC1CC(OC(=O)NCCc2ccc(F)cc2)CC2(CCCC(COC(=O)NCc3cccc4ccccc34)O2)O1 (stereo not given in full) | -0.491 | -0.679 | -2.03 | -3.43 | -3.14 | 0.26 | -0.0268 (inactive) | 0.219 | -1.56 | 1.15 (inactive) | 0.682 | -1.9 (inactive) | 1.28 (inactive) | 0.0103 (inactive) | 0.168 (inactive) | -0.186 (inactive) | 0.424 (inactive) | -0.435 (inactive) | 1.3 | -0.0939
Cc1ccc(C(C)C)n1C(=O)OC(C)(C)C | 1.88 | 0.0856 | 0.577 | 0.547 | 0.228 | -0.503 | 0.499 (inactive) | 0.68 | 0.196 | -1.47 (inactive) | -0.728 | -0.947 (inactive) | -1.46 (inactive) | -1.24 (inactive) | 1.01 (inactive) | -1.18 (inactive) | 0.32 (inactive) | -0.113 (inactive) | -1.65 | -0.0509
CC(=O)OC[C@H]1O[C@H](CC=NOC[C@@H](O)[C@H]2O[C@@H]3OC(C)(C)O[C@@H]3[C@H]2O)C=C[C@@H]1OC(C)=O | 0.873 | -1 | -0.188 | 0.494 | -0.594 | 0.218 | 0.555 (inactive) | 0.632 | -0.527 | 0.0766 (inactive) | 0.287 | 0.933 (inactive) | -1.15 (inactive) | 0.189 (inactive) | -0.124 (inactive) | 1.08 (inactive) | 0.644 (inactive) | -0.717 (inactive) | -0.754 | 0.013
CCN1C(=O)[C@H]2[C@H]3[C@H](O)[C@H](O)CC(=NOC[C@@H](O)COCc4ccco4)[C@H]3CC[C@H]2C1=O | -0.199 | 0.47 | -0.0911 | 0.133 | -0.229 | -0.326 | -0.128 (inactive) | 0.545 | 0.905 | -0.45 (inactive) | -0.92 | -0.54 (inactive) | -0.809 (inactive) | -0.164 (inactive) | -0.425 (inactive) | -0.178 (inactive) | -0.0557 (inactive) | 0.322 (inactive) | -1.23 | -0.0948
